Assay outcomes as filed in PubChem BioAssay.
Sampled rows, rich in hits. Any-hit rate of the full collection: about 2.2%.
AI-2 QS modul = Vibrio harveyi AI-2 quorum sensing modulation; Vibrio harveyi JMH597 AI-2 luminescence/OD600 ratio, 9 h; active compounds read low; strain lacks LuxN and CqsS sensors; 0 = neutral-control median; activity change, % at 7.5 µM; hit rate 0.4% among 300,000; AID 2094; in the data active means activity change below about -75%, passing the limit was not always enough;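 further: luminescence divided by OD600 gain over 9 h not by final OD600 alone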
HIF act = HIF pathway transcriptional activation. U2OS HRE-luciferase reporter, luminescence; normalized: DMSO 0%, desferrioxamine 100%. activation, % at 7.5 µM (by protocol). hit rate 0.32% among 300,000;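 active means mean activation of at least 10% of the iron chelator positive control signal, with at least half of replicates also reaching 10%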
Platelet DG rel = modulates dense granule release in human platelets; human platelet-rich plasma, SFLLRN dense granule ATP release, luminescence; inhibition, %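 (compounds screened at 7.5 µM in platelet-rich plasma)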; hit rate 0.22% among 300,000;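 active means mean replicate score, as percent of positive control, at or above 50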
CHT block = inhibits the human high affinity choline transporter; hit rate 0.86% among 310,000; B-score at 10 µM; CHT-expressing cells, membrane potential dye, choline response; active compounds read low; Q9GZV3;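 active means B-score over 3 SD under the library average, and starting fluorescence ratio not unusually high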;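 further: choline stimulus applied at its EC90 after an EC20 pre-addition; B-score computed on integrated fluorescence ratio after choline addition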
VLA-4 inh = inhibition in a human VLA-4 binding assay | P13612 | inhibition, % (about 7 µM as worked out from the volumes in the protocol) | hit rate 0.2% among 330,000 | AID 2557 | VLA-4 expressing cells, ligand binding flow cytometry; in the data active means inhibition above about 50%
Target sequence (P13612 whole entry, looked up): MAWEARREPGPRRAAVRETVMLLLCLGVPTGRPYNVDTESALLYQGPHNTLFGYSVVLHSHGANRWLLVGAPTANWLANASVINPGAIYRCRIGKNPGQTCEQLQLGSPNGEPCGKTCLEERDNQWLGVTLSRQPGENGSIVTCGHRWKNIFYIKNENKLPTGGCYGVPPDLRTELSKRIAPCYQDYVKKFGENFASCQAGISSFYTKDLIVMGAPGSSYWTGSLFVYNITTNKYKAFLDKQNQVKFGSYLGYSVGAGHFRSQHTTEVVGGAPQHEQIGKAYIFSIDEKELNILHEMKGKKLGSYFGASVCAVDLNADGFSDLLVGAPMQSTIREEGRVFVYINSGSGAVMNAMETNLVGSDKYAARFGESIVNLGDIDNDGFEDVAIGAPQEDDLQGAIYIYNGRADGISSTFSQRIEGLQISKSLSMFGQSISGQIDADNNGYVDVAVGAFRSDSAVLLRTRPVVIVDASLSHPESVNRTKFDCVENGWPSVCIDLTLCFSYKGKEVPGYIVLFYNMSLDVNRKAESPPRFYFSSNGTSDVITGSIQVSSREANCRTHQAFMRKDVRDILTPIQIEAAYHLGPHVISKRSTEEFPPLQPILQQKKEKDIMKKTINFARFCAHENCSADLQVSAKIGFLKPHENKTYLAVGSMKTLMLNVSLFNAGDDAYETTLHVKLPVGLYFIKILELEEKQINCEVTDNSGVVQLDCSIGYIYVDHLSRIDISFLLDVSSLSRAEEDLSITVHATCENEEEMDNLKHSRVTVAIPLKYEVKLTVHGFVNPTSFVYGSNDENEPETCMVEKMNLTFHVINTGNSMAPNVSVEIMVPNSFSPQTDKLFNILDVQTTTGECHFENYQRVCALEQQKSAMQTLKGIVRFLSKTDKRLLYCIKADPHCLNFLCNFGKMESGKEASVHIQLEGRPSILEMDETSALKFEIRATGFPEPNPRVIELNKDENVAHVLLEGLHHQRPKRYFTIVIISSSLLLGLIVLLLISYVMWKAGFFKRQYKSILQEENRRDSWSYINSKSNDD
CHT allo act = human CHT allosteric activation; hit rate 0.49% among 310,000; CHT-expressing cells, membrane potential dye, choline EC20; active compounds read high; LV-AA mutant CHT in HEK293 cells; B-score at 10 µM; Q9GZV3;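 active means initial fluorescence not abnormally high and integrated response B-score, plate-corrected, over 3 SD above library mean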
CHT activ conf = human CHT activation, confirmatory screen; shares compounds with CHT allo act; CHT-expressing cells, membrane potential dye fluorescence (FDSS); % of choline EC20–EC90 response window; HEK293 expressing CHT LV-AA mutant; choline added at its EC20; activation, % at 10 µM; hit rate 91% among 2,500;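 active means primary screen active, with duplicate mean activation above negative control mean plus 3 SD, cut at about 11% in these data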
HEK293 MP dye = counter-screen for CHT activators: effect in parental HEK293 cells | shares compounds with CHT allo act | membrane potential dye fluorescence (FDSS); measured after EC20 choline addition | ratio readout change at 10 µM, hits read low | hit rate 62% among 2,500 | AID 623908;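 active means duplicate-averaged ratio beyond 3 SD from buffer wells, up or down, though filed actives are nearly all decreases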
Of the large screens only hits and unclear results are named; the others gave an inactive call (follow-up assays come after a bar, where shown).

Cc1sc2nc(CN3CCCC3)nc(Cl)c2c1C	none | CHT activ conf 52 | HEK293 MP dye inactive
O=C(Nc1ccccc1Cl)c1ccccc1Cl	none
CCC(Sc1nc2cc(OC)c(OC)cc2c(=O)n1Cc1ccc(OC)cc1)C(=O)NCCOC (stereo not drawn)	CHT allo act 6.6 | CHT activ conf inactive | HEK293 MP dye inactive
c1ccc2c(N3CCOCC3)nc(-c3ccncc3)nc2c1	CHT allo act 7.1 | CHT activ conf 83 | HEK293 MP dye -57
Cc1cc(NCCCN2CCOCC2)n2c(nc3ccccc32)c1C#N	CHT allo act 6.3 | CHT activ conf 55 | HEK293 MP dye -91
O=C(C[n+]1cc(-c2ccc(Br)cc2)n2c1CCCCC2)c1ccccc1	none | CHT activ conf 23 | HEK293 MP dye inactive
COc1ccc(N(C)C(=O)c2oc(=O)c3ccccc3c2-c2ccccc2)c(OC)c1	CHT allo act 6.3 | CHT activ conf 33 | HEK293 MP dye inactive
CN1CCCC1CCNc1ccc2oc3ccccc3c(=O)c2c1 (stereo not drawn)	none
CCCCNC(=O)C1CCCN(S(=O)(=O)c2c(C)noc2/C=C/c2cccs2)C1 (stereo not drawn)	none
COc1ccc(C2c3c(-c4ccccc4O)n[nH]c3C(=O)N2Cc2ccco2)cc1OC (stereo not drawn)	none
CCCC[n+]1ccn(-c2nc3c([N+](=O)[O-])cccc3n2C)c1	none | CHT activ conf 67 | HEK293 MP dye -55
COc1ccc(NC(=O)C(=O)NNC(=O)c2cccs2)c(OC)c1	CHT allo act 7.2 | CHT activ conf 69 | HEK293 MP dye -47
CCOc1ccc(NS(=O)(=O)c2cccc(C(=O)N(C)Cc3ccco3)c2)cc1	none (no result: AI-2 QS modul, HIF act, Platelet DG rel, CHT block, CHT allo act)
Cc1ccc(NC(=O)CSc2nnc(C)n2C2CC2)cc1S(=O)(=O)N1CCOCC1	none (no result: AI-2 QS modul, HIF act, Platelet DG rel, CHT block, CHT allo act)
O=C(NCC(c1ccco1)N1CCc2ccccc2C1)c1cccc(F)c1 (stereo not drawn)	none | CHT activ conf 11 | HEK293 MP dye inactive
COc1ccc2c(c1)sc(N)[n+]2Cc1cc(C)cc2cccnc12	CHT allo act 9.55 | CHT activ conf 54.1 | HEK293 MP dye -37.7
COc1ccccc1N=C(C)C1=C(O)CC(c2ccccc2)CC1=O (stereo not drawn)	CHT allo act 9.67 | CHT activ conf 56.3 | HEK293 MP dye inactive
O=C(C[C@@H]1C/C=C\C[C@@H](Cc2ccc(F)cc2)C(=O)OC[C@@H]2CCCN2C1=O)NCCO	none (no result: AI-2 QS modul, HIF act, Platelet DG rel, CHT block, CHT allo act)
CCc1ccccc1NC(=O)c1ccc(-c2csc(C)n2)cc1	none | CHT activ conf inactive | HEK293 MP dye inactive
CCCCCCCN1C(Nc2ccccc2)=NC[C@@H]1Cc1ccccc1	none
O=C(NC1CCCCC1)C(c1ccc(O)cc1)N(C(=O)c1cnccn1)c1cccc(F)c1 (stereo not drawn)	none
CCCCCCCCCn1c2c(c(=N)c3c1CCC3)CCC2	CHT allo act 11 | CHT activ conf 82 | HEK293 MP dye -61
CC(C)=CCC[C@](C)(OC1OC(COC2OCC(O)C(O)C2O)C(O)C(O)C1O)C1CC[C@]2(C)C1C(O)CC1[C@@]3(C)CCC(O[C@@H]4O[C@H](CO)C(O)C(O)C4O[C@@H]4OC(CO)C(O)C(O)C4O)C(C)(C)C3CC[C@]12C (stereo partly drawn)	none (no result: AI-2 QS modul, HIF act, Platelet DG rel, CHT block, CHT allo act)
CCC(=O)Nc1ccccc1C(=O)OC(c1ccccc1)c1ccccc1	CHT allo act 7.3 | CHT activ conf 27 | HEK293 MP dye inactive
COc1cccc(/C=N/NC(=O)CSc2ccccc2C)c1OC	none
CC(NCc1cc(Br)ccc1OCC(=O)NCc1ccccc1)c1ccccc1 (stereo not drawn)	none | CHT activ conf inactive | HEK293 MP dye inactive
O=C(N/N=C/c1sc(N2CCOCC2)nc1-c1ccccc1)c1ccc(O)cc1	none
CCCN1C2=NCCN2c2cc(C)c(C)cc21	CHT allo act 8.34 (no result: HIF act, Platelet DG rel) | CHT activ conf 41.8 | HEK293 MP dye -46.4
Fc1ccc(-c2nc3ccncc3[nH]2)cc1	CHT allo act 7.9 | CHT activ conf 59 | HEK293 MP dye -65
COCCCNc1ccnc2c(Cl)cccc12	none
COc1ccc(NC(=O)CSc2nnc(Cn3cnc4ccccc43)n2C)cc1	none
N#Cc1c(Nc2cccc(F)c2)sc2c(O)cc(=O)[nH]c12	none
O=C(NCCCN1CCOCC1)c1ccccc1	Platelet DG rel inconclusive
Cc1ccccc1C(=O)N(C)c1ccccc1C(=O)NCc1ccccc1	none
Cc1ccnc(SCCn2c(N3CCN(c4ccccc4)CC3)nc3c2c(=O)[nH]c(=O)n3C)n1	CHT allo act 8 | CHT activ conf 48 | HEK293 MP dye -41
O=C(COc1ccc(Br)cc1CNC1CCCC1)Nc1ccccc1	none | CHT activ conf inactive | HEK293 MP dye inactive
O=C(Cc1ccsc1)OCC(=O)c1ccccc1	none (no result: AI-2 QS modul, HIF act, Platelet DG rel, CHT block, CHT allo act)
C=CCn1c(=NC(=O)c2ccc(S(=O)(=O)N3CCCc4ccccc43)cc2)sc2cc(S(N)(=O)=O)ccc21	none
CCN(CC(=O)Nc1ccc2c(c1)OCCO2)C(=O)c1ccc([N+](=O)[O-])s1	none (no result: AI-2 QS modul, HIF act, Platelet DG rel, CHT block, CHT allo act)
CN(C)c1ccc(/C=C/c2cc[n+](C)cc2)cc1	CHT allo act 6.5 | CHT activ conf 34 | HEK293 MP dye inactive
COc1ccc(C(=O)/C=C/C(=O)N(CC(=O)NC2CCCCC2)Cc2ccccc2)c(O)c1	none (no result: CHT block, VLA-4 inh, CHT allo act)
CCOCCc1nn2c(=O)cc(CSCC(=O)Nc3ccccc3)nc2s1	none
Cc1cc(N2CCOCC2)c2c(N)cc(C)c(C)c2n1	none | CHT activ conf 55 | HEK293 MP dye -73
Cc1ccccc1CN1C2=NCCN2c2ccccc21	none
Cc1ccc(C(C)C)c(OCC(=O)NNC(=O)Cc2ccc(S(=O)(=O)N3CCOCC3)s2)c1	none (no result: AI-2 QS modul, HIF act, Platelet DG rel, CHT block, CHT allo act)
C=CCNC(=O)COC(=O)c1c2c(nc3ccccc13)CCC2	none
Cc1c(CCC(=O)O)c(=O)oc2cc(OCc3ccccc3F)ccc12	none
CC[n+]1c(/C=C/c2ccc(OC(C)=O)c(OC)c2)ccc2ccccc21	CHT allo act 7.2 | CHT activ conf 45 | HEK293 MP dye -74
COc1ccccc1/C(C)=N/Oc1cc(N)cc([N+](=O)[O-])c1	none (no result: AI-2 QS modul, HIF act, Platelet DG rel, CHT block, CHT allo act)
COc1cc2c(cc1NC(=O)COC(=O)C(CCSC)NC(=O)c1ccccc1Cl)oc1ccccc12 (stereo not drawn)	none
CCOc1ccc(S(=O)(=O)N2CCN(Cc3ccc4c(c3)OCO4)CC2)cc1C	none
Cc1ccc(N(CC(=O)N2CCCC2)S(C)(=O)=O)c(C)c1	none
